The test system of experiment [1] is Human papillomavirus type 1a protein E7 (residues 44-93). Description: small molecules binding HPV E7 44-93 – biochemical, small-molecule microarray, residues 44-93, 635 nm fluorescence, primary screen (AID 1108).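 Note: E7 fragment applied at 1 µg/mL in TBST for 1 h at 4 C; score combines spot fluorescence with its signal to noise ratio.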 To be noted: fluorescence 635 nm, higher = more signal.
A short description of experiment [2]: hepatitis C replication reporter changes, two-sided – Huh7 cells, luciferase reporter, HCV replication inhibitor project, primary screen (AID 1109).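 Note: huh7 hepatoma cells harbouring a luciferase neomycin HCV replicon reporter; luciferase luminescence as measure of HCV replicon replication; test concentration not given here.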 To be noted: Huh7 HCV replicon luciferase reporter, 48 h; higher = more signal. In general terms: A reporter such as luciferase makes a cellular process visible.
In experiment [3] the target is Left-right determination factor 2 (Homo sapiens) (UniProt O00292). Briefly: small molecules binding LEFTY2 protein – biochemical, small-molecule microarray, 635 nm fluorescence scan, primary screen (AID 1110). The following applies: higher = more signal.
Experiment [4] deals with Calmodulin-1 (Homo sapiens) (UniProt P0DP23). Description: small molecules binding calmodulin-1 with EGTA – biochemical, small-molecule microarray, Cy5-labelled CALM1, profiling panel (AID 1111).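 Note: labelled calmodulin applied in Tris saline Tween buffer holding calcium plus EGTA and DTT.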 To be noted: Cy5-CALM1 binding fluorescence, higher = more signal.
For experiment [5] the target is unchanged. Briefly: small molecules binding Ca-loaded calmodulin-1 – biochemical, small-molecule microarray, Cy5-labelled CALM1, plus calcium, artefact control for SMM control-protein annotation, profiling panel (AID 1112).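 Note: score merges spot fluorescence with signal to noise from triplicate slides.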 To be noted: Cy5-CALM1 binding fluorescence, higher = more signal.
Experiment [6] is described as follows: probe aWnt5a binding to arrayed compounds – biochemical, biotinylated probe, 635/667 nm fluorescence, primary screen (AID 1113).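 Note: score merges 667 nm fluorescence intensity with signal-to-noise per printed feature.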 To be noted: small-molecule microarray, higher = more signal.
Experiment [7] can be described thus: probe aShh binding to arrayed compounds – biochemical, biotinylated probe, 635/667 nm fluorescence, primary screen (AID 1114).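 Note: probe is biotin-labelled aShh protein from a stem cell growth factor screen; measures binding of labelled protein to compounds printed on the slide; score merges feature fluorescence at 667 nm with signal-to-noise.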 The following applies: small-molecule microarray, higher = more signal.
Experiment [8] can be described thus: probe aNog binding to arrayed compounds – biochemical, biotinylated probe, 635/667 nm fluorescence, primary screen (AID 1115).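 Note: probe is biotinylated aNog protein used at 0.15 µg/mL for 1 h at 4 C; z-score combines 667 nm fluorescence of each spot with its signal to noise.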 To be noted: small-molecule microarray, higher = more signal.
Experiment [9] addresses Torsin-1A-interacting protein 1 (Homo sapiens) (UniProt Q5JTV8). Description: compound microarray binding of lysate hLAP1 – cell lysate, small-molecule microarray, COS7 lysate, 635/667 nm fluorescence, primary screen (AID 1116). The following applies: 635 nm fluorescence, higher = more signal.
The target of experiment [10] is Alpha-bungarotoxin (Bungarus multicinctus) (UniProt P60615). Description: compounds binding labelled alpha-BTX control protein – biochemical, small-molecule microarray, Alexa647 label, 635/667 nm fluorescence, artefact control for SMM control protein annotation, profiling panel (AID 1117). To be noted: alpha-BTX-A647 binding fluorescence, higher = more signal.
For the next experiment, the target named is Albumin (Bos taurus) (UniProt P02769). Briefly: compounds binding labelled BSA control protein – biochemical, small-molecule microarray, Alexa647 label, 635/667 nm fluorescence, artefact control for SMM control protein annotation, profiling panel (AID 1118).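 Note: score merges 667 nm emission intensity and signal-to-noise per printed compound spot.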 The following applies: BSA-A647 binding, fluorescence 635 nm, higher = more signal.
A short description of experiment [11]: probe aXIP binding to arrayed compounds – biochemical, NeuroSMM set, 635/667 nm fluorescence, primary screen (AID 1119).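 Note: probe is the protein aXip251-270 applied at 1 µg/mL to compound-printed slides; binding of probe to printed compounds measured as 667 nm fluorescence plus signal to noise.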 To be noted: small-molecule microarray, higher = more signal, called active from +8 up or from −8 down.
Experiment [12] is described as follows: probe aNOTCH3 binding on compound microarray – biochemical, small-molecule microarray, 635/667 nm fluorescence, primary screen (AID 1120).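 Note: probe is a biotin-tagged antibody raised against NOTCH3 rather than NOTCH3 protein; score merges spot fluorescence near 667 nm with spot signal to noise.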 The following applies: higher = more signal.
A short description of experiment [13]: probe aNOTCH2 binding on compound microarray – biochemical, small-molecule microarray, 635/667 nm fluorescence, primary screen (AID 1121).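 Note: score merges feature fluorescence read at 667 nm with its signal to noise.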 The following applies: higher = more signal.
For experiment [14], the target named is Carbonic anhydrase 2 (Homo sapiens) (UniProt P00918). Briefly: compounds binding carbonic anhydrase 2 – biochemical, small-molecule microarray, Alexa647-labelled CAII, profiling panel (AID 1122). The following applies: CAII-A647 binding fluorescence, higher = more signal.
Experiment [15] is described as follows: COS7 lysate on small-molecule microarray, probe aHis, 635 nm (AID 1123).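 Note: z-score combines 667nm fluorescence intensity with signal-to-noise per printed compound spot.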 The following applies: COS7 cell lysate, fluorescence, higher = more signal.
The nature of experiment [16]: probe aLAP1 signal on lysate-treated microarray – cell lysate, small-molecule microarray, COS7 lysate, primary screen (AID 1124).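 Note: lysate comes from COS7 cells expressing LAP1 and is applied at 0.3 µg/mL; score merges spot fluorescence near 667 nm with signal-to-noise over triplicate slides.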 To be noted: probe aLAP1, fluorescence, higher = more signal.
The test system of another experiment is Sam68 (KHDRBS1). Description: compounds binding KHDRBS1 protein – biochemical, small-molecule microarray, 635 nm fluorescence, primary screen (AID 1125).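 Note: score merges 667 nm channel intensity with signal to noise over triplicate slides.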 To be noted: higher = more signal.
In experiment [17] the test system is Chordin-like protein 2 (CHRDL2). Description: compounds binding chordin-like 2 – biochemical, small-molecule microarray, 635 nm fluorescence, primary screen (AID 1126).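 Note: printed compound slides probed with Chrdl2 protein at 4 µg/mL for 1 h at 4 C; score merges 667 nm emission intensity with signal to noise over three replicate slides.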 To be noted: fluorescence 635 nm, higher = more signal.
Experiment [18] has as its target Concanavalin-A (Canavalia ensiformis) (UniProt P02866). Description: compounds binding concanavalin A lectin – biochemical, small-molecule microarray, Alexa647 label, 635 nm, artefact control for SMM control protein annotation, primary screen (AID 1127).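 Note: z combines 667 nm emission intensity with signal-to-noise across three replicate slides.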 To be noted: ConA-A647 binding fluorescence, higher = more signal.

Activity calls are given as the source filed them.

Sequence of Alpha-bungarotoxin (Bungarus multicinctus) (P60615 whole entry, looked up): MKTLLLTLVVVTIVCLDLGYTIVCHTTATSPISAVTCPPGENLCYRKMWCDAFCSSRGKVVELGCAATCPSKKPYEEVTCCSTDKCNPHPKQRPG
Sequence of Albumin (Bos taurus) (P02769 whole entry, looked up): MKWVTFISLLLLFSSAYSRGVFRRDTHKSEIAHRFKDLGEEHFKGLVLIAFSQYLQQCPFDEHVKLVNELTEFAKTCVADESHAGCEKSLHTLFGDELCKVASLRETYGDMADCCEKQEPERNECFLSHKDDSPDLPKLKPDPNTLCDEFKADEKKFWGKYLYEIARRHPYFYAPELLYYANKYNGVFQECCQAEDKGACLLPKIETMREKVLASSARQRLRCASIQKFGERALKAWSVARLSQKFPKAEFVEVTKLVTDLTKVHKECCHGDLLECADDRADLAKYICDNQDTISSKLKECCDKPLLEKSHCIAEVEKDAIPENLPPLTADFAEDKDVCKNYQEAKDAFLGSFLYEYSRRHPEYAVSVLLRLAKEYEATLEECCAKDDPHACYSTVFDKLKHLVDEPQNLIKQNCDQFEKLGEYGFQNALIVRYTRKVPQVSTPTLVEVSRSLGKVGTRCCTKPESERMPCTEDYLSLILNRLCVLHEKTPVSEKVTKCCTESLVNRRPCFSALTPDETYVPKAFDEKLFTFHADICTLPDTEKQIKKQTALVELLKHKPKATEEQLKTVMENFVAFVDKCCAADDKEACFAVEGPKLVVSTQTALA
Sequence of Concanavalin-A (Canavalia ensiformis) (P02866 whole entry, looked up): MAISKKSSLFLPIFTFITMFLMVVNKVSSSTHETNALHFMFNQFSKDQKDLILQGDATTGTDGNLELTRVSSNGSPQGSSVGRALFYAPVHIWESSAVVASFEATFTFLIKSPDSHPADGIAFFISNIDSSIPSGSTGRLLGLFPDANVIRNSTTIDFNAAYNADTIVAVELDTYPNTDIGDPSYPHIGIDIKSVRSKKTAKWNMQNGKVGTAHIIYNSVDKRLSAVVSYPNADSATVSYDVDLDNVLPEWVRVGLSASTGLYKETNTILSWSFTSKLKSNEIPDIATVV
Sequence of Torsin-1A-interacting protein 1 (Homo sapiens) (Q5JTV8 whole entry, looked up): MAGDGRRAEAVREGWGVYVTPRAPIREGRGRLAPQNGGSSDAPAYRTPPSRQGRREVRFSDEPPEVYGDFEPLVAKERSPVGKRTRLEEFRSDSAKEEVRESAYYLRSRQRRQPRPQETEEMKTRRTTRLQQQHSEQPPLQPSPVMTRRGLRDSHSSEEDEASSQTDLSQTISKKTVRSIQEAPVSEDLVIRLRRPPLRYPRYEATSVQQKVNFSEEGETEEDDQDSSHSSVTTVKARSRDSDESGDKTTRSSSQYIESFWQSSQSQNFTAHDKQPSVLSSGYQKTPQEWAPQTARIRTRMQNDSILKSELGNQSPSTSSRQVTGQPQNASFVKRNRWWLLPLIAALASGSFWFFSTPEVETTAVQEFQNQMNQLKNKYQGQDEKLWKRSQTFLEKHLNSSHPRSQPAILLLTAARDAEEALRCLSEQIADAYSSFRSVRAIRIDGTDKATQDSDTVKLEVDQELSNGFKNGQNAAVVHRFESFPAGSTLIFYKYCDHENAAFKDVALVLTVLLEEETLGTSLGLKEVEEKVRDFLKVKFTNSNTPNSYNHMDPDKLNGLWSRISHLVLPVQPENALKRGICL
Sequence of Left-right determination factor 2 (Homo sapiens) (O00292 whole entry, looked up): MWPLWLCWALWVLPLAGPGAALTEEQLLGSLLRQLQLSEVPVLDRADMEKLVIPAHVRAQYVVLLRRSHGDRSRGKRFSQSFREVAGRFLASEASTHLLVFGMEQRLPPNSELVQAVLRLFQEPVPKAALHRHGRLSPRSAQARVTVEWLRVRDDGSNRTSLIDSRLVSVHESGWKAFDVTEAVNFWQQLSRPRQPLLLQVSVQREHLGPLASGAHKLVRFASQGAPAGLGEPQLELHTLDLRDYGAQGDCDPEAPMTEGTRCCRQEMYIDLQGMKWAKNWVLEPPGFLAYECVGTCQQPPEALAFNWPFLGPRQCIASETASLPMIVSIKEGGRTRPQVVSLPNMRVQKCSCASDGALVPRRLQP

Take `C=CC[C@@]1(C(=O)NCC(O)CO)N=C(c2ccc(OCCCO)cc2)O[C@@H]1c1ccccc1N=[N+]=[N-]` (stereo not given in full): the composite z-score in experiment [1] is 1.49; in experiment [3], -0.709; in [4], 1.61; in experiment [5], 0.643; in experiment [6] it was -0.0846; in experiment [7] it was 0.0062. The composite z-score in [8] is 1.39; in experiment [9] it was 2.06; in experiment [10], 1.12; in the experiment with Albumin (Bos taurus) it was 1.04; in experiment [12], 0.266; in experiment [13], 0.0007. The composite z-score in experiment [14] was 0.778; in [15], 3.7; in experiment [16], 1.02; in the experiment with Sam68 (KHDRBS1) it was 0.931; in [17] it was -0.982; in [18], 0.97. In experiment [2], this compound registered a z-score of -0.747. Besides, the composite Z-score in experiment [11] was 0.338 (inactive).
In the case of `NC(=O)NCC#Cc1ccc2c(c1)[C@]1(C(=O)N2)[C@H](C(=O)NC[C@H](O)c2ccccc2)[C@H]2C(=O)O[C@H](c3ccccc3)[C@H](c3ccccc3)N2[C@@H]1c1ccc(O)cc1`, the composite z-score in experiment [1] was determined as 1.38; in [3], 0.691; in experiment [4], 2; in experiment [5], 0.916; in experiment [6], 0.551; in [7] it was 0.456. Also, the composite z-score came out at 0.921 in experiment [8]; 1.45 in [9]; 2.19 in experiment [10]; 0.496 with Albumin (Bos taurus); 0.51 in experiment [12]; 0.159 in experiment [13]. In addition, the composite z-score in experiment [14] is 0.501; in experiment [15] it was 2.15; in [16], 0.743; in the experiment on Sam68 (KHDRBS1), 0.998; in experiment [17], 0.395; in experiment [18], 1.13. Also, the z-score in experiment [2] was -0.257. In addition, the composite Z-score in experiment [11] is 0.58 (inactive).
Turning to `C=CCNC(=O)[C@@H]1[C@H]2C(=O)O[C@H](c3ccccc3)[C@H](c3ccccc3)N2[C@H](c2ccc(O)cc2)[C@@]12C(=O)N(C(=O)OCCOC)c1ccccc12`, the composite z-score was 1.2 in experiment [1]; -0.211 in experiment [3]; 0.922 in [4]; -0.42 in experiment [5]; -0.0478 in experiment [6]; -0.0904 in experiment [7]. The composite z-score in experiment [8] is 0.215; in experiment [9] it was 1.12; in experiment [10], 2.27; with Albumin (Bos taurus) it was 0.752; in experiment [12], -0.0716; in experiment [13], -0.143. The composite z-score in experiment [14] was 0.519; in experiment [15] it was 2.23; in experiment [16] it was 0.334; in the experiment with Sam68 (KHDRBS1), 1.28; in experiment [17] it was -0.49; in experiment [18], -0.18. Also, in experiment [2], the z-score was -1.43. The composite Z-score in experiment [11] is -0.155 (inactive).
With `COC(=O)[C@@]1(Cc2ccc(F)cc2)[C@H]2c3cc(C(=O)N4CCCC4)n(Cc4cccc5ccccc45)c3C[C@H]2CN1C(=O)c1ccccc1`, the composite z-score in experiment [1] was 1.37; in [3], -0.201; in [4] it was 1.23; in experiment [5] it was 0.0721; in experiment [6], 0.0859; in experiment [7], 0.111. Also, the composite z-score was determined as 1.36 in [8]; 1.84 in experiment [9]; 1.07 in experiment [10]; 1.08 in the experiment with Albumin (Bos taurus); 0.535 in experiment [12]; 0.173 in [13]. Moreover, the composite z-score in experiment [14] was 0.533; in experiment [15], 3.22; in [16] it was 0.513; with Sam68 (KHDRBS1), 1.07; in [17], -0.411; in experiment [18], 0.405. Further, in [2], the z-score was -1.37. In [11], the composite Z-score is -0.421 (inactive).
For `COC(=O)c1ccc(C(O)C2C=CC3C(=O)N(C)C(=O)C3N2NC(=O)OC(C)(C)C)o1` (stereo not given), the composite z-score was 0.703 in experiment [1]; 0.432 in experiment [3]; 0.81 in experiment [4]; -0.493 in experiment [5]; 0.112 in [6]; -0.0904 in [7]. Also, the composite z-score in experiment [8] is 0.672; in experiment [9], 2.02; in experiment [10], 0.977; with Albumin (Bos taurus), 0.538; in experiment [12], 0.178; in experiment [13], 0.135. For the same compound, the composite z-score in [14] was 0.436; in experiment [15], 0.489; in [16], 0.734; with Sam68 (KHDRBS1), 0.94; in [17], -0.0987; in experiment [18], 0.494. For the same compound, the z-score in [2] was -0.104. The composite Z-score in experiment [11] was 1.02 (inactive).
In the case of `CCCCC(CC)C(O)C1C=CC2C(=O)N(c3ccccc3)C(=O)C2N1Nc1ccccc1` (stereo not given), the composite z-score in experiment [1] was 1.33; in experiment [3] it was -0.354; in experiment [4], 1.25; in [5], 0.831; in experiment [6] it was 0.173; in experiment [7], 0.108. The composite z-score in experiment [8] is -0.259; in experiment [9], 0.886; in experiment [10], 1.1; with Albumin (Bos taurus) it was 0.83; in experiment [12], 0.206; in [13], -0.122. In addition, the composite z-score in experiment [14] was 0.665; in experiment [15], 2.28; in experiment [16] it was 0.297; with Sam68 (KHDRBS1), 0.883; in experiment [17], -0.804; in [18], 0.964. The compound further gave a z-score in [2] of -1.71. Also, in experiment [11], the composite Z-score is 0.392 (inactive).
